Measured values: the supplement of paper PMC3616981

Compound: CC(C)c1cccc(C(C)C)c1N1C(=O)c2ccc(O)cc2C1=O
Test: reporter fold induction vs vehicle; higher = higher reporter activity
Outline: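 Multiplexed cellular biosensor reporter system with cis response-element and trans nuclear-receptor transcription factor reporter constructs (48 cis, 25 trans) and homogeneous detection, tested in ToxCast Phase II at 8 concentrations (0.091–200 µM). Reporter activity is given as fold induction relative to vehicle control. Replicates were averaged where present.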

Target	reporter fold induction (0.091 µM)	reporter fold induction (0.274 µM)	reporter fold induction (0.823 µM)	reporter fold induction (2.469 µM)	reporter fold induction (7.407 µM)	reporter fold induction (22.22 µM)	reporter fold induction (66.67 µM)	reporter fold induction (200 µM)
CAR_TRANS	1.1	0.946	0.997	0.985	0.814	0.835	0.84	0.343
STAT3_CIS	1.05	1	0.995	0.975	0.977	1.15	1.02	0.913
ISRE_CIS	1.23	0.874	1.04	0.962	0.9	0.883	0.605	0.362
RXRa_TRANS	0.986	0.983	1.1	0.957	1.09	1.31	1.31	1.84
NURR1_TRANS	1.09	1.26	1.01	1.05	1.08	0.976	0.934	1.2
GLI_CIS	1.04	0.925	1	1.04	0.914	0.833	1.19	2.1
ERRa_TRANS	1.21	0.853	1.02	1.39	1.37	0.823	0.836	0.339
Oct_MLP_CIS	1.09	1.03	1.03	1.01	1.08	1.1	1.77	3.68
Myc_CIS	1.01	1.03	0.99	0.982	1.09	1.04	1.05	2.33
TAL_CIS	1.06	0.981	1.01	0.98	1.11	1.09	1	1.28
SREBP_CIS	1.04	0.954	1.01	0.996	1.05	0.976	1.16	1.49
PPARg_TRANS	1.01	1.06	0.946	0.881	1.19	1.53	1.62	1.47
BRE_CIS	0.993	0.878	1.14	0.967	0.938	0.934	3.36	1.05
M_61_TRANS	0.964	1.01	0.995	1.01	1.01	1	0.996	0.992
RARa_TRANS	1.04	0.782	1.21	1.2	1.48	2.4	2.07	0.506
HNF6_CIS	0.992	0.941	0.978	0.981	0.982	0.952	0.932	0.692
M_19_CIS	1.01	1.01	0.978	1.01	0.961	0.953	1.05	0.776
HSE_CIS	0.991	0.939	1.05	1.05	0.985	0.942	1.81	3.95
C_EBP_CIS	1.02	0.969	1.04	1.04	1.12	0.945	1.31	1.32
FoxO_CIS	1.07	1.02	0.985	0.99	1.03	0.938	0.872	1.07
